Measurements published in PubChem BioAssay (Tox21).
Unmarked numbers belong to inactive results. Results filed as inconclusive are left out. A call without a number means that no potency is given here. Activity calls are given as the source filed them. Unless noted, the call rests on the fitted dose curve.

Tests used:
[1] = Nuclear factor erythroid 2-related factor 2/antioxidant responsive element (Nrf2/ARE) small molecule agonists: luciferase reporter gene qHTS assay in human keratinocytes (AID 1919969); further: nearly all actives have a fitted effect of over 35% in size; further: potency means the concentration at half of the fitted maximal effect
[2] = molecular target: Gonadotropin-releasing hormone receptor (Homo sapiens) (UniProt P30968); experiment: Human gonadotropin-releasing hormone receptor (GnRHR) small molecule agonists, calcium flux assay in GnRHR-HEK293 cells (AID 1920063); further: nearly all actives have a fitted effect of over 35% in size
Procedure, shortened: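 Calcium-dye fluorescence, Ex/Em=480/540, recorded every 1 sec over 3 min after compound addition to GnRHR-HEK293 cells. Cells had been seeded 18 hours earlier and dye-loaded for 1 hour at 37 C. Fifteen concentrations, triplicates.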

[3] = molecular target: KiSS-1 receptor (Homo sapiens) (UniProt Q969F8); experiment: Human kisspeptin (KISS1R) small molecule agonists, calcium flux assay in KISS1R-HEK293 cells (AID 1920064; active means well fitted activation curve with a large enough effect in the repeat runs)
Procedure, shortened: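 Calcium flux read-out: kinetic fluorescence at Ex/Em=480/540, 1 s intervals over 3 min, after pin-tool compound addition to dye-loaded KISS1R-HEK293 cells. Fifteen concentrations, triplicates.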

[4] = G protein-coupled receptor (GPCR) small molecule agonists, calcium flux assay: HEK293 wild type cell line counter screen (AID 1920065)
Procedure, shortened: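 Agonist mode; 18 h seeding at 37 C, 1 h dye load at 37 C; compounds pinned from DMSO, ATP as positive control; kinetic fluorescence 480/540 nm, 3 min, 1 s reads; 15 concentrations, triplicate.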

[5] = p53 small molecule agonists, cell-based qHTS assay with human liver microsomes: qHTS cell viability counter screen (AID 1963579); further: nearly all actives have a fitted effect of over 45% in size
Procedure, shortened: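 Seed p53RE-bla cells at 4,000 per well; incubate 5 h at 37 C; add compound, human liver microsomes and NADPH; incubate 16 h at 37 C; add CellTiter-Glo; after 30 min at room temperature, read luminescence.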

[6] = p53 small molecule agonists, cell-based qHTS assay with rat liver microsomes: qHTS cell viability counter screen (AID 1963580); further: nearly all actives have a fitted effect of over 45% in size
Procedure, shortened: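 Cytotoxicity counter screen: intracellular ATP read by CellTiter-Glo luminescence in the p53 reporter wells. HCT-116 p53RE-bla cells were treated for 16 h at 37 C alongside rat liver microsomes and NADPH, each 0.5 mg/mL final.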

[7] = p53 small molecule agonists, cell-based qHTS assay: qHTS cell viability counter screen (AID 1963581); further: nearly all actives have a fitted effect of over 45% in size
Procedure, shortened: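 Cytotoxicity read-out: ATP-based luminescence (CellTiter-Glo, 30 min RT) measured in the same wells as the p53 reporter assay, HCT-116 p53RE-bla cells, 16 h compound exposure at 37 C.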

[8] = molecular target: 5-hydroxytryptamine receptor 2A (Homo sapiens) (UniProt P28223); experiment: 5-hydroxytryptamine receptor 2A (HTR2A) small molecule antagonists, cell-based qHTS assay (AID 1963586); further: nearly all actives have a fitted effect of over 45% in size
Procedure, shortened: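 CHO cells stably expressing human HTR2A were plated for 18 h at 37 C, then loaded with calcium dye for 1 h. Compounds were preincubated 5 min at room temperature before DOI (4 nM solution) was added. Kinetic fluorescence was read for 3 min.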

[9] = molecular target: 5-hydroxytryptamine receptor 2A (Homo sapiens) (UniProt P28223); experiment: 5-hydroxytryptamine receptor 2A (HTR2A) small molecule agonists, cell-based qHTS assay (AID 1963587); further: nearly all actives have a fitted effect of over 30% in size
Procedure, shortened: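 Kinetic calcium-flux fluorescence (2 min, 1 sec intervals) after compound addition in agonist mode. HTR2A-CHO cells were cultured 18 h, then dye-loaded 1 h at 37 C.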

[10] = molecular target: Muscarinic acetylcholine receptor M1 (Homo sapiens) (UniProt P11229); experiment: Cholinergic receptor muscarinic 1 (CHRM1) small molecule antagonists, cell-based qHTS assay (AID 1963588); further: nearly all actives have a fitted effect of over 40% in size; further: potency means the concentration at half of the fitted maximal effect
Procedure, shortened: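 Compounds were tested at 15 concentrations in three independent runs. Dye-loaded CHRM1-CHO cells were exposed 5 min at room temperature before stimulation by acetylcholine added at 50nM. Intracellular calcium was read kinetically on FDSS for 3 min.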

[11] = molecular target: Muscarinic acetylcholine receptor M1 (Homo sapiens) (UniProt P11229); experiment: Cholinergic receptor muscarinic 1 (CHRM1) small molecule agonists, cell-based qHTS assay (AID 1963589); further: nearly all actives have a fitted effect of over 35% in size
Procedure, shortened: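 Calcium flux read-out: kinetic fluorescence at 1 sec intervals after pin-tool compound addition to dye-loaded CHRM1-CHO cells (human M1). Agonist mode; 15 concentrations tested in triplicate independent runs.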

[12] = cAMP Responsive Elements (CRE) small molecule agonists, cell-based qHTS assay (AID 1963590)
Procedure, shortened: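 Beta-lactamase reporter readout: LiveBLAzer B/G FRET substrate, 2 h at room temperature, added after 3 h compound treatment of CRE-bla HEK 293T cells at 37 C/5% CO2.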

[13] = cAMP Responsive Elements (CRE) small molecule antagonists, cell-based qHTS assay (AID 1963591; active means well fitted inhibition curve with a large enough effect in the signal ratio in the repeat runs, not every such curve was filed as active; the % refers to the signal ratio)
Procedure, shortened: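 HEK293T CRE-bla; 18 h preincubation; compound pin-transfer; NKH477 0.25 uM final, 3 h, 37 C; LiveBLAzer FRET substrate 2 h RT.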

[14] = molecular target: Beta-2 adrenergic receptor (Homo sapiens) (UniProt P07550); experiment: Adrenergic beta2 receptor (ADRB2) small molecule antagonists, cell-based qHTS assay (AID 1963592); further: series mostly up to about 92 µM; nearly all actives have a fitted effect of over 50% in size
Procedure, shortened: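 Assay format: CHO-ADRB2 cells, 18-20hr seeding at 37C/5% CO2, then compound plus 1nM isoproterenol agonist mix for 0.5hr RT. Homogeneous time-resolved fluorescence cAMP detection after 1hr, expressed as 665/615 nm ratio.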

[15] = molecular target: Beta-2 adrenergic receptor (Homo sapiens) (UniProt P07550); experiment: Adrenergic beta2 receptor (ADRB2) small molecule agonists, cell-based qHTS assay (AID 1963593);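 further: CHO cells stably overexpressing human ADRB2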
Procedure, shortened: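 CHO cells stably over-expressing ADRB2 were plated overnight at 37C, then dosed with compounds plus a stimulation mix containing 100uM IBMX and 25uM Ro-20-1724 for 0.5hr at room temperature. cAMP was measured by HTRF competition, 1hr.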

[16] = molecular target: D(2) dopamine receptor (Homo sapiens) (UniProt P14416); experiment: Dopamine D2 receptor (DRD2) small molecule agonists, cell-based qHTS assay (AID 1963594); further: nearly all actives have a fitted effect of over 35% in size
Procedure, shortened: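 cAMP accumulation in DRD2-HEK293 cells measured by HTRF after 1 h detection; compounds added 10 min before NKH477 (200nM […]) forskolin-analogue stimulation, 30 min at room temperature, with Ro20-1724 present at 0.1 mM final.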

[17] = molecular target: D(2) dopamine receptor (Homo sapiens) (UniProt P14416); experiment: Dopamine D2 receptor (DRD2) small molecule antagonists, cell-based qHTS assay (AID 1963595; active means well fitted inhibition curve with a large enough effect in the signal ratio in the repeat runs, with a control signal flat; the % refers to the signal ratio)
Procedure, shortened: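 Cells were plated and grown for 24 h at 37 °C. Ro20-1724 (0.1 mM final) went in first, then compound for 10 min. NKH477 (200 nM) with quinpirole (12 nM) followed for 30 min at RT, then HTRF detection reagents for 1 h.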

[18] = p53 small molecule agonists, cell-based qHTS assay with rat liver microsomes (AID 1963578)
Procedure, shortened: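 Fluorescence from a beta-lactamase reporter under a p53 response element was measured after cells had been incubated 16 h at 37 C with test compound and rat liver microsomes plus NADPH (0.5 mg/mL final each).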

[19] = p53 small molecule agonists, cell-based qHTS assay (AID 1963582; active means well fitted activation curve with a large enough effect in the signal ratio in the repeat runs, not every such curve was filed as active; the % refers to the signal ratio)
Procedure, shortened: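 Fluorescence intensity read-out of a beta-lactamase reporter under a p53 response element. Cells were exposed to DMSO-dissolved compounds for 16 h at 37 C, then developed with FRET substrate for 2 h at RT.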

Sequence of Beta-2 adrenergic receptor (Homo sapiens) (P07550 whole entry, looked up): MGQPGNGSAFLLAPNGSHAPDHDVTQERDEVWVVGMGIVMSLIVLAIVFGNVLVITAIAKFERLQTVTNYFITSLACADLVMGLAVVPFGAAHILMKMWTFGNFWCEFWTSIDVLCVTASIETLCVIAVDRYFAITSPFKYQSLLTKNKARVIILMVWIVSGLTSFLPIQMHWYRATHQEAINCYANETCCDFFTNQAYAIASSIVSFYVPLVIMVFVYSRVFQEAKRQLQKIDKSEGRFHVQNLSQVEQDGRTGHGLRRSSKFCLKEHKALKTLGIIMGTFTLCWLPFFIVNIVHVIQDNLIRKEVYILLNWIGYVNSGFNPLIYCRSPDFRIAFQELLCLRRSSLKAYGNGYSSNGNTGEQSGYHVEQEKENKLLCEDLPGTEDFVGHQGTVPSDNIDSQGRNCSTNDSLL
Sequence of D(2) dopamine receptor (Homo sapiens) (P14416 whole entry, looked up): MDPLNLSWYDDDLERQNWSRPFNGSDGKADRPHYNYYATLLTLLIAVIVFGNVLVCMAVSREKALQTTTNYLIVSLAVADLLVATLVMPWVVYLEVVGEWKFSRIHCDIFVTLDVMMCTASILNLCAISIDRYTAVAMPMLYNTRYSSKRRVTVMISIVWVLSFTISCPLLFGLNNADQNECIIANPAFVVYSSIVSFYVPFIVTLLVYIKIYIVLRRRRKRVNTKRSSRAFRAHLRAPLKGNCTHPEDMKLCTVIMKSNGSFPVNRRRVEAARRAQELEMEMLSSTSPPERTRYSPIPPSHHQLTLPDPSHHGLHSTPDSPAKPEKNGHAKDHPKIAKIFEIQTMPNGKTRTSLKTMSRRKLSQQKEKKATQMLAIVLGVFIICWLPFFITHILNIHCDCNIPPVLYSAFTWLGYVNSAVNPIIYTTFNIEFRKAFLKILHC
Sequence of Muscarinic acetylcholine receptor M1 (Homo sapiens) (P11229 whole entry, looked up): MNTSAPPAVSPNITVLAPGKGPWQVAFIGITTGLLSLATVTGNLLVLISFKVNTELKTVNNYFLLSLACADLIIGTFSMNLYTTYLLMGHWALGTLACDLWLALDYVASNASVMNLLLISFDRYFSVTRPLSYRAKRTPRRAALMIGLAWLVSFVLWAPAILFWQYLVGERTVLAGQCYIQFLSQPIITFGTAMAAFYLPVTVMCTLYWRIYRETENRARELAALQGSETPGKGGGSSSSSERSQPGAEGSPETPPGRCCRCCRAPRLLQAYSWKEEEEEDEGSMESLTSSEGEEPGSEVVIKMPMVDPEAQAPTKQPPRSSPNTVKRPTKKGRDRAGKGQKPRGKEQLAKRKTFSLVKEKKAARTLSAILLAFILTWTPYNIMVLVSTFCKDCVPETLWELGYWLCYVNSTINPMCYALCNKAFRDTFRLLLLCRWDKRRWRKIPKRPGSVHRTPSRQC
Sequence of 5-hydroxytryptamine receptor 2A (Homo sapiens) (P28223 whole entry, looked up): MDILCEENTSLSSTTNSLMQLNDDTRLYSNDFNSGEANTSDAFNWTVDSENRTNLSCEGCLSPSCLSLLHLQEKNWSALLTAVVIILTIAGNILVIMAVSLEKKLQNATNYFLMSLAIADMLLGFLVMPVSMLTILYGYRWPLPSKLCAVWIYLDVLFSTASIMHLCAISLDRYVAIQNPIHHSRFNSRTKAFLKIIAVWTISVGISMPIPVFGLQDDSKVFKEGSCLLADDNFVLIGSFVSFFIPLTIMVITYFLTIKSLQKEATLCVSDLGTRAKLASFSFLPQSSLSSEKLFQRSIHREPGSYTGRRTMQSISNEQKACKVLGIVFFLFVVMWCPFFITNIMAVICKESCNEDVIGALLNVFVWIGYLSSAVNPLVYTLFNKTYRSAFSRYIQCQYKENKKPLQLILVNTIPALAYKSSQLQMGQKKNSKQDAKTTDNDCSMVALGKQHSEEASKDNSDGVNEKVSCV
Sequence of Gonadotropin-releasing hormone receptor (Homo sapiens) (P30968 whole entry, looked up): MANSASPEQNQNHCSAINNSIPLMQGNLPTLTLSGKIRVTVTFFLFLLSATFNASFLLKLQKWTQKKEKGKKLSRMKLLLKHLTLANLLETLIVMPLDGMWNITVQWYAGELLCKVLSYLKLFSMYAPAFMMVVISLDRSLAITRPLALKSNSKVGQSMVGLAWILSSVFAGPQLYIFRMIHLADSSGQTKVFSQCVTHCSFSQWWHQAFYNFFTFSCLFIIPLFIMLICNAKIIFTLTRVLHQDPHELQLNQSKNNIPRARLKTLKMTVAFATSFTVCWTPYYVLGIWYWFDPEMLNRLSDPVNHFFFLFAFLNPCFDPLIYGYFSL
Sequence of KiSS-1 receptor (Homo sapiens) (Q969F8 whole entry, looked up): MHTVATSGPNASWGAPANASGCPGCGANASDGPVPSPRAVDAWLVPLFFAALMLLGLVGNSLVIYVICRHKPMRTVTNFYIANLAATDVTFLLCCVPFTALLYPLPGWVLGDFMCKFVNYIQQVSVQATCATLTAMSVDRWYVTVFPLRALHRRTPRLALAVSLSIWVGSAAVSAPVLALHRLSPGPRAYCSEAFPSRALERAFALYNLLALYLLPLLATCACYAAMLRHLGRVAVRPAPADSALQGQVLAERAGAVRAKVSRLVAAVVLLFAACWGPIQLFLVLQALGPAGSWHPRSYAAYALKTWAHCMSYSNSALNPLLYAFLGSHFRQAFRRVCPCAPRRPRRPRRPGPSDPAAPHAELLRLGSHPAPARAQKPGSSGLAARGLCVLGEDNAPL

Row | Compound | Potency [1] | Potency [2] | Potency [3] | Potency [4] | Potency [5] | Potency [6] | Potency [7] | Potency [8] | Potency [9] | Potency [10] | Potency [11] | Potency [12] | Potency [13] | Potency [14] | Potency [15] | Potency [16] | Potency [17] | Potency [18] | Potency [19]
1 | C=C(C)C(=O)OCc1ccccc1 | inactive | inactive | inactive | inactive | inactive | inactive | inactive | inactive | inactive | inactive | inactive | inactive | inactive | inactive | inactive | inactive | inactive |  | 
2 | CC1CC(OC(=O)C(O)c2ccccc2)CC(C)(C)N1C (stereo not drawn) | inactive | inactive | inactive | inactive | inactive | inactive | inactive |  | inactive | 410 nM (active) | inactive | inactive | inactive | inactive | inactive | inactive | inactive |  | 
3 | CCCCCOc1ccccc1/C(=C\SC)n1ccnc1 | 5960 nM (active) | inactive | inactive | inactive |  | inactive |  | inactive | inactive |  | inactive |  |  | inactive | inactive | inactive | inactive | inactive | inactive
4 | Nc1ccn([C@@H]2O[C@H](CO)[C@@H](O)[C@@H]2O)c(=O)n1 | inactive | inactive | inactive | inactive | inactive | inactive | inactive |  |  |  |  | inactive |  | inactive |  | inactive | inactive |  | 
5 | Cc1onc(-c2c(Cl)cccc2Cl)c1C(=O)N[C@@H]1C(=O)N2[C@@H]1SC(C)(C)[C@@H]2C(=O)O | inactive | inactive | inactive | inactive |  | inactive | inactive |  | inactive | inactive | inactive | inactive | inactive | inactive | inactive | inactive | inactive | inactive | inactive
6 | CCOC(=O)COc1ccc2c(C)c(CCN(CC)CC)c(=O)oc2c1Cl | inactive | inactive | inactive | inactive |  | inactive |  | inactive | inactive | 2590 nM (active) | inactive |  |  | inactive |  | inactive | inactive | inactive | inactive
7 | CC(C)c1nc(CN(C)C(=O)N[C@H](C(=O)N[C@@H](Cc2ccccc2)C[C@H](O)[C@H](Cc2ccccc2)NC(=O)OCc2cncs2)C(C)C)cs1 | inactive | inactive | inactive | inactive | inactive | inactive | inactive |  |  |  |  |  |  | inactive |  |  | inactive |  | 
